Reference: ChEMBL document CHEMBL1961873, “Compounds: GSK PKIS; Assays: Nanosyn kinase panel” (2012)

The compounds below were run against Casein kinase I isoform gamma-1 (Homo sapiens) (UniProt Q9HCP0). Conditions: at 0.1 µM.
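Further: reported as mean inhibition, part of GSK PKIS.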

Casein kinase I isoform gamma-1 (Homo sapiens), sequence (Q9HCP0 whole entry, looked up, canonical isoform): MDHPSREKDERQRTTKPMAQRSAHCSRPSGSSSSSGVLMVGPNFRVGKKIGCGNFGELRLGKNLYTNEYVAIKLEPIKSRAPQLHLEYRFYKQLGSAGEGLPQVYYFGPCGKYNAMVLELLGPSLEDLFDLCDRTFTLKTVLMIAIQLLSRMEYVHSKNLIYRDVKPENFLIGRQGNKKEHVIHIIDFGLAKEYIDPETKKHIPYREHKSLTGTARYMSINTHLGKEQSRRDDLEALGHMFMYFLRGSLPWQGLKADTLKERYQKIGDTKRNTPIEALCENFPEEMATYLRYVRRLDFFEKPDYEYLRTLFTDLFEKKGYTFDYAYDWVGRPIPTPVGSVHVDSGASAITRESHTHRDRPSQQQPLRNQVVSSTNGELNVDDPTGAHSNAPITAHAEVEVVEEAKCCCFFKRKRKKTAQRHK

Structure (SMILES)	inhibition [%]
COc1cc(/C=N/Nc2ncnc3[nH]ncc23)ccc1O	3.68
COc1cc(Nc2nccc(Nc3ccc4c(C)n[nH]c4c3)n2)cc(OC)c1OC	2.35
COc1cc2c(cc1Nc1nc(Nc3ccsc3C(N)=O)c3cc[nH]c3n1)N(C(=O)CN(C)C)CCC2(C)C	6.43
CCn1c(-c2nonc2N)nc2c(C#CC(C)(C)O)nc(OC[C@H](N)c3ccccc3)cc21	1.99
COC(=O)Nc1nc2ccc(S(=O)(=O)c3ccc(NC(=O)Nc4cc(C(F)(F)F)ccc4F)cc3)cc2[nH]1	2.34
N#Cc1c(NC(=O)c2ccc(F)cc2)sc2c1CCCC2	0.85
CCn1c(-c2nonc2N)nc2c(C#CC(C)(C)O)ncc(OC3CCNCC3)c21	2.94
CCn1c(-c2nonc2N)nc2cnc(Oc3cccc(NC(=O)c4ccc(N(C)C)cc4)c3)cc21	1.44
Fc1cccc(COc2ccc(Nc3ncnc4sc(-c5ccco5)cc34)cc2Cl)c1	4.55
O=S(=O)(CCNCc1ccc(-c2ccc3ncnc(Nc4ccc(OCc5cccc(F)c5)c(Cl)c4)c3c2)o1)c1ccccc1	4.93
COc1cccc(-n2ncc3c(N/N=C/c4ccc(F)cc4)ncnc32)c1	3.78
NC(=O)c1sc(-n2cnc3ccc(C(F)(F)F)cc32)cc1OCc1ccccc1Br	3.36
NS(=O)(=O)c1ccc(N/N=C2\C(=O)Nc3ccc4ncccc4c32)cc1	2.39
c1ccc(-c2nc3n(c2-c2ccc4c(c2)OCO4)CCC3)nc1	1.06
CCNC(=O)O[C@H]1CN[C@H](C#Cc2cc3ncnc(Nc4ccc(OCc5cccc(F)c5)c(Cl)c4)c3s2)C1	2.15
COc1ccc(-c2cc(-c3c[nH]nc3-c3ccccn3)ccn2)cc1	4.71
Nc1nc(-c2cccc(Cl)c2)c(-c2ccc3ncccc3n2)s1	5.14

Structure (SMILES)	inhibition [%]
Clc1ccc(-c2nn3ncccc3c2-c2ccnc(Nc3ccccc3)n2)cc1	3.83
CCN1CCC(CC(=O)Nc2n[nH]c3nnc(-c4cccc(F)c4F)cc23)CC1	0.85
CN1CCC(n2cnc(-c3ccc(F)cc3)c2-c2ccnc(N)n2)CC1	1.88
CNC(=O)c1cncc(/C=C/c2ccccc2Cl)c1	0.2
CC(C)COC(=O)c1ccc2c(c1)/C(=C/Nc1ccc(S(N)(=O)=O)cc1)C(=O)N2	-1.63
CCN(CC)S(=O)(=O)c1ccc(OC)c(Nc2ncc(-c3ccccc3)o2)c1	0.91
COc1ccc(-c2oc3ncnc(N)c3c2-c2ccc(NC(=O)Nc3cc(C(F)(F)F)ccc3F)cc2)cc1	2.43
COc1ccc(CNC(=O)c2ccc(-c3cc(-c4nnc(C)o4)ccc3C)cc2)cc1	1.07
CC(C)(CO)CNC(=O)c1ccc2c(c1)/C(=N/Nc1ccc(S(N)(=O)=O)cc1)C(=O)N2	0.88
Cc1cccc2c1NC(=O)/C2=N\Nc1ccc(S(N)(=O)=O)cc1	2.88
Cc1ccc2c(-c3ccnc(Nc4ccccc4)n3)c(-c3ccc(F)cc3)nn2n1	5.48
CNC(=O)c1cccc(C#Cc2cncnc2Nc2ccc(OCc3cccc(F)c3)c(Cl)c2)c1	1.2
c1cc(-c2cnn3nc(N4CCOCC4)ccc23)nc(NC2CC2)n1	3.42
FC(F)(F)c1cccc(-c2nn3ncccc3c2-c2ccnc(Nc3ccc4c(c3)OCCO4)n2)c1	2.58
CC1=C(C(=O)Nc2cc(Cl)c3[nH]ncc3c2)C(c2ccc(C(F)(F)F)cc2)CC(=O)N1 (centres undefined)	2.91
COc1cc(N2CCN(C(C)C)CC2)ccc1Nc1nc(Nc2ccc(F)cc2C(N)=O)c2cc[nH]c2n1	9.86
O=C(Nc1n[nH]c2cc(-c3ccc(F)cc3)ccc12)C1CC1	2.86
